Screens: PubChem, Johns Hopkins Ion Channel Center
KCNQ2 pot: potentiators of rat KCNQ2 potassium channel. CHO-K1 KCNQ2, FluxOR thallium flux fluorescence; stronger effect = higher value. B-score at 10 µM. actives 0.54% (n = 310,000). AID 2239, 2010;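 active = fluorescence ratio B-score at least 3 SD of library B-scores, with initial fluorescence B-score within 3 of them, cut at about 5.3 in these data; same plate scores as AID 2156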;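 note: B-score of peak minus minimum over baseline fluorescence ratio after K+ and Tl+ stimulus; positive B-score means potentiation of KCNQ2 with more thallium influx and brighter signal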
KCNQ2 block: rat KCNQ2 potassium channel inhibitors, primary screen, cell-based, CHO-K1, FluxOR thallium flux, B-score. Potassium voltage-gated channel subfamily KQT member 2 (Rattus norvegicus), O88943. 20 min; stronger effect = lower value. B-score at 10 µM. actives 1.1% (n = 310,000). AID 2156, 2009;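 active = fluorescence ratio B-score at most minus 3 library SDs, with starting brightness B-score within 2 library SDs, cut at about -5.5 in these data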
Kir21 confirm: mouse Kir2.1 channel blockers, retest, confirmation, cell-based, FluxOR thallium flux, duplicate | shares compounds with KCNQ2 pot | Kir2.1-expressing cells, FluxOR thallium flux fluorescence; stronger effect = lower value | Tl flux remaining, % of negative control (stronger effect = lower value), % at 10 µM | actives 41% (n = 2,300);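 active = Primary-screen hit whose thallium flux fell at least 3 control SD below untreated wells in both duplicates, with normal baseline fluorescence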;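 note: 0% = blank wells without stimulus and 100% = stimulated no-compound controls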
HEK293 ctr: counter-screen for Kir2.1 inhibitors: effect in parental HEK293 cells | shares compounds with KCNQ2 pot | FluxOR thallium flux fluorescence; 0% = unstimulated blank wells | FluxOR signal as % of negative control (100 = no effect), % at 10 µM | actives 19% (n = 2,300) | AID 2105;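 active = dye signal at least 3 control SD above or below untreated wells in both duplicates, raw fluorescence within 3, either direction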;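 note: percent is based on the flux ratio of peak minus minimum fluorescence over baseline F0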
CHO-K1 Tl ctr: nonspecific thallium flux increase in parental CHO-K1, confirmation, counter-screen for KCNQ2 potentiator project, cell-based, FluxOR thallium flux, duplicate; AID 2282, 2010; parental CHO-K1 cells, FluxOR thallium flux fluorescence; zero = vehicle mean+3SD, 100% = vehicle-minus-blank window; actives 43% (n = 1,200); shares compounds with KCNQ2 pot; activity increase over 3SD of controls, % at 10 µM;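 active = signal rise of at least 3 SD above the untreated control mean, in both duplicate wells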;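 note: counter screen of KCNQ2 potentiator hits so any rise reflects channel-independent effects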
KCNQ1 sel pot: human KCNQ1 channel potentiation off-target, confirmation, selectivity assay for KCNQ2 potentiator project, cell-based, CHO, FluxOR thallium flux. actives 28% (n = 1,200). activation over 3SD threshold, % at 10 µM. CHO KCNQ1 stable, FluxOR thallium flux fluorescence; beyond 3SD, as % of vehicle-control signal. AID 2283, 2010. shares compounds with KCNQ2 pot;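 active = fluorescence ratio rise of at least 3 SD of vehicle wells above their mean, in both replicate wells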;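 note: 0% = vehicle mean plus 3 SD and 100% = vehicle minus unstimulated blank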
KCNQ2 pot conf: rat KCNQ2 channel potentiators, confirmation, cell-based, CHO, FluxOR thallium flux, duplicate | shares compounds with KCNQ2 pot | CHO-KCNQ2 cells, FluxOR thallium flux fluorescence | potentiation, less the hit threshold, % at 10 µM | actives 68% (n = 1,200) | AID 2287, 2010;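 active = fluorescence ratio rising 3 SD or more over the vehicle control mean in both replicates, plus primary screen hit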;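 note: peak minus minimum thallium fluorescence divided by baseline after K/Tl stimulus; 0% = vehicle mean plus 3 SD and 100% = vehicle minus unstimulated blank difference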
Kir21 spec: mouse Kir2.1 channel activation off-target, confirmation, selectivity assay for KCNQ2 potentiator project, cell-based, HEK293, FluxOR thallium flux; shares compounds with KCNQ2 pot; HEK293 Kir2.1, FluxOR thallium flux fluorescence; activity over 3SD threshold, % at 10 µM; actives 2% (n = 1,200);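 active = fluorescence ratio rise of at least 3 SD above the vehicle-control mean, seen in both replicates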;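 note: 0% = vehicle mean plus 3 SD and 100% = vehicle minus no-stimulus blank window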
KCNQ2 W236L MoA: potentiators of retigabine-insensitive KCNQ2 W236L, mechanism study for KCNQ2 potentiator project, cell-based, rat KCNQ2 W236L, CHO, automated patch clamp. shares compounds with KCNQ2 pot. automated patch clamp current. current increase over 3SD of negative controls (%), stronger effect = higher value, % at 25 µM. actives 10% (n = 940). AID 2558, 2010;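 active = current increase at least 3 SD of the untreated controls above them in both duplicate recordings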
Target sequence (O88943 whole entry W236L, looked up): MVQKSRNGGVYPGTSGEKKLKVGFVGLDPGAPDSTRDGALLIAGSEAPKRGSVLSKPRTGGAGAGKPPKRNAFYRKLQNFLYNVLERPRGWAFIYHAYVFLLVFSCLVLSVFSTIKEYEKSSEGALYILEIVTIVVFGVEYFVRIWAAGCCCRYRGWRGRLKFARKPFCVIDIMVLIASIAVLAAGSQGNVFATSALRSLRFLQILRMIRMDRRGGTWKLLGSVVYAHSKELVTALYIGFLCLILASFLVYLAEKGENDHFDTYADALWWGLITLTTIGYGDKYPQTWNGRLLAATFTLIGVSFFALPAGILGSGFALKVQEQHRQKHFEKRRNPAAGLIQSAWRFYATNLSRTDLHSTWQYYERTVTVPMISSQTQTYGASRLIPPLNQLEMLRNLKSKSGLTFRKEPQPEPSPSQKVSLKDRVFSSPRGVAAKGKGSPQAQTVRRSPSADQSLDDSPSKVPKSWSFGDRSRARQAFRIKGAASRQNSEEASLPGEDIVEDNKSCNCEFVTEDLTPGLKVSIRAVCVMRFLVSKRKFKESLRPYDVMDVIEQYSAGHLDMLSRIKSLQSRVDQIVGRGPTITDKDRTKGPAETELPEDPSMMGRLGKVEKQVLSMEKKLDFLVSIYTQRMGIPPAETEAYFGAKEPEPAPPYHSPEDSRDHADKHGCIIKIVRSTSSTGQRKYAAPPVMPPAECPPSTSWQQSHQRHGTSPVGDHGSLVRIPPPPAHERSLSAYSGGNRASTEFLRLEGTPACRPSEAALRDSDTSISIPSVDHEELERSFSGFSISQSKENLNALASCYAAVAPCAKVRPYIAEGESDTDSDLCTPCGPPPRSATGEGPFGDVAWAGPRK
* hit, by the source's call; i = inactive; x = not tested or not shown. In the library only some 1.6% were active in any assay of this set; here they are far more common.

SMILES	KCNQ2 pot	KCNQ2 block	Kir21 confirm	HEK293 ctr	others
CCCOC(=S)NC(=O)c1sc2ccccc2c1Cl	20*	i	i	312%*	CHO-K1 Tl ctr=22*;KCNQ1 sel pot=-12;KCNQ2 pot conf=55*;Kir21 spec=-12;KCNQ2 W236L MoA=i
CN(C)CCNC(=O)/C(=C/c1ccc(-c2ccc(Cl)cc2)o1)NC(=O)c1ccccc1	x	i	x	x
N#Cc1ccc(NC(=O)Cn2cnc(S(=O)(=O)N3CCCC3)c2)cc1	x	i	x	x
COc1ccccc1N1CCN(C(=O)c2c(C)cc(=O)oc2C)CC1	0.41	i	x	x
COc1ccccc1OCCCc1c(C)n[nH]c1C	5.8*	i	i	i	CHO-K1 Tl ctr=42*;KCNQ1 sel pot=-8;KCNQ2 pot conf=-6;Kir21 spec=-47;KCNQ2 W236L MoA=i
COc1ccccc1CNC(=O)COc1ccccc1C	x	i	x	x
O=C(NNC(=S)Nc1ccc(F)cc1)C1CC1c1ccc(Cl)cc1 (stereo not given)	1.7	i	x	x
CCn1c(=S)[nH]c2sc3c(c2c1=O)CCCC3	16*	i	i	393%*	CHO-K1 Tl ctr=40*;KCNQ1 sel pot=-16;KCNQ2 pot conf=60*;Kir21 spec=-4;KCNQ2 W236L MoA=i
CCOC(=O)CN(C(=O)c1snc(C(N)=O)c1N)C(C(=O)NC1CCCCC1)c1ccc(F)cc1 (stereo not given)	3.6	i	x	x
CCN(CC(=O)NC(=O)NC1CCCCC1)Cc1nc2ccccc2c(=O)[nH]1	10*	i	i	i	CHO-K1 Tl ctr=63*;KCNQ1 sel pot=17*;KCNQ2 pot conf=34*;Kir21 spec=-33;KCNQ2 W236L MoA=i
O=C(COC(=O)CNC(=O)c1ccc(Cl)cc1Cl)NC1CCCCCCC1	1.6	i	x	x
CCOc1ccc(CCNC(=O)c2nnc(CS(=O)(=O)c3ccccc3)o2)cc1OCC	x	i	x	x
COc1ccc2nc(NNC(=O)c3cc(=O)c4ccccc4o3)sc2c1	13*	i	i	i	CHO-K1 Tl ctr=-14;KCNQ1 sel pot=-8;KCNQ2 pot conf=-24;Kir21 spec=-21
CCOC(=O)c1c(N)sc2c1CCC(C)C2 (stereo not given)	0.04	i	x	x
COc1ccc(CN(C)S(=O)(=O)c2ccc3c(c2)OCCO3)cc1	x	i	x	x
CCN(CC)c1ccc(S(=O)(=O)N(CC)CC)cc1NC(=O)c1cccnc1	x	i	x	x
Cn1c(-c2ccc3c(c2)OCO3)cnc1NCc1ccccc1	x	i	30%*	i
CN1C(CC(=O)Nc2ccc(Cl)cc2Cl)c2ccccc2CC1(C)C (stereo not given)	x	i	x	x
CCc1ccc(OCC(=O)NNC(=O)C2CCC2)cc1	1.7	i	x	x
Cc1ccc(C)c(OCC(O)CN2CCC(Cc3ccccc3)CC2)c1 (stereo not given)	x	i	49%*	i
CCc1nc(C)cn1S(=O)(=O)c1ccc(Cl)c(Cl)c1Cl	x	i	x	x
N#Cc1c(NCCCO)nc(-c2ccccc2)c2c1CCCC2	1.1	i	x	x
CC(C)(C)n1nnnc1C(c1ccncc1)N1CCCCCC1 (stereo not given)	x	i	x	x
O=C(CNCc1ccc(Cl)cc1)Nc1ccc(C(=O)N2CCCCCC2)cc1	x	i	x	x
CC(=O)c1cc(Cl)ccc1OC(=O)c1ccco1	1.5	i	x	x
SMILES	KCNQ2 pot	KCNQ2 block	Kir21 confirm	HEK293 ctr	others
Cc1ccc(NC(CC(=O)c2ccccc2)c2ccc(F)cc2)cc1 (stereo not given)	x	i	x	x
C/C(=N\Nc1nncc2ccccc12)c1ccc(O)cc1	0.41	i	x	x
Cc1c(O)ccc2c(CC(=O)N[C@@H](Cc3ccccc3)C(=O)O)cc(=O)oc12	x	i	x	x
Cn1nc(C(=O)OCC(=O)Nc2sccc2C(N)=O)c2ccccc2c1=O	x	i	x	x
COc1ccc(/C=C2\SC(=O)N(CC(=O)Nc3ccc(F)cc3)C2=O)cc1O	x	i	x	x
COC(=O)CSc1nc2cc(OC)ccc2cc1C#N	0.06	i	x	x
CCC(Sc1nc(C)cc(C)n1)C(=O)Nc1cc(C)on1 (stereo not given)	x	i	x	x
COc1ccc(CNC(=O)c2csc(Cc3ccc(OC)cc3)n2)cc1	x	i	52%*	i
Cc1ccc(S(=O)(=O)NCCC(=O)N2CCC(Cc3ccccc3)CC2)cc1	5.3*	i	i	i	CHO-K1 Tl ctr=13*;KCNQ1 sel pot=-22;KCNQ2 pot conf=-19;Kir21 spec=-35;KCNQ2 W236L MoA=i
CN(C)c1ccc(/C=N/NC(=O)CN2CCCCC2)cc1Br	x	i	x	x
Nc1nc2ccccc2n1CCOc1ccc(Cl)cc1	2.5	i	x	x
CN1/C(=C\C(=O)Nc2ccc(Br)cc2)C(C)(C)c2ccccc21	x	i	x	x
COc1ccccc1NC(=O)Cc1ccc(-c2ccccc2)cc1	x	i	x	x
O=C1NC(=S)SC1=C1CCCCCC1	23*	i	i	357%*	CHO-K1 Tl ctr=40*;KCNQ1 sel pot=7.2*;KCNQ2 pot conf=57*;Kir21 spec=-26;KCNQ2 W236L MoA=i
C=C(C)c1ccc(C(C)(C)NC(=O)NCc2ccco2)cc1	1.4	i	x	x
CCC(=O)Nc1ccc(N2CCCCC2)c(C(=O)Nc2ccc(OC)cc2)c1	1.3	i	x	x
O=C(OCC(=O)N1CCN(c2ccccc2)CC1)c1ncc(Cl)c(Cl)c1Cl	x	i	x	x
C=CCn1c(=S)[nH]c2ccc(Br)cc2c1=O	5.9*	i	i	i	CHO-K1 Tl ctr=-9;KCNQ1 sel pot=-38;KCNQ2 pot conf=-5;Kir21 spec=-36;KCNQ2 W236L MoA=i
COc1ccccc1C(=O)Nc1ccccc1N1CCOCC1	x	i	x	x
Cn1c(COc2ccccc2O)[n+](C)c2ccccc21	x	i	x	x
CCC(C)c1ccc(C(C)NC(=S)NCc2ccc(F)cc2)cc1 (stereo not given)	5.2	i	x	x
